Assay outcomes as filed in PubChem.
Most compounds without a hit are left out; they make up all but 5.7% or so of the library.
D3 ag: activates the human D3 dopamine receptor; actives 0.58% (n = 410,000); AID 652048; max activation, %; D3R DiscoveRx beta-arrestin cells, luminescence, 90 min; P35462; in the data active means max activation above about 30%; further: 0% is about no effect
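Agonist mode: compounds and dopamine controls were applied to plated cells for 90 min at 37 degrees C after an overnight attachment at 1500 cells/well. Luminescent read-out followed 30 - 60 minutes at room temperature with DiscoveRx detection reagent.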
D3 antag: D3 dopamine receptor (human) antagonism; P35462; max response, negative = inhibition, %; D3R cells, DiscoveRx beta-arrestin luminescence, antagonist mode; active compounds read low; actives 2.5% (n = 360,000); in the data active means max response below about -50%; inconclusive means no clear call, values can overlap the other calls; further: on the % scale 0 is the no-effect control and ±100 the full control effect
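Cells plated overnight at 1500 cells/well, then exposed to library compounds with dopamine controls for 90 minutes at 37 degrees C. DiscoveRx reagent added for 30–60 minutes at room temperature; luminescence read, quantitative HTS format.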
GLP-1R agonist: GLP-1 receptor (human) agonism; HEK293 GLP-1R CRE-luciferase, luminescence, 4-6 h; cells express a hypersensitive GLP-1R form; actives 0.007% (n = 380,000); Potency, µM (titrated, usually from 45.6 µM), for the others: at the top dose activation, usual class: activators; further: potency means the concentration at half of the fitted maximal effect; % of control where 0% means no effect
HEK293 tox: cytotoxicity in counter-screen for GLP-1R inverse agonists; HEK293 cAMP-luciferase reporter cells, luminescence, 24 h; Potency, µM (doses to about 38.3 µM), for inactives: at the top dose activity change, negative = inhibition, actives largely listed as inhibitors; actives 0.13% (n = 410,000); AID 624418;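 further: loss of luciferase light is scored as toxicity; potency means the concentration at half of the fitted maximal effect; on the % scale 0 is the no-effect control and ±100 the full control effect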
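1536-well qHTS counterscreen of the MLSMR; 200 cells/uL, 12 h pre-incubation, 23 nL cpd, 24 h at 37 deg C 5% CO2, luciferase detection reagent, 12 min RT, luminescence. Inhibition = undesired.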
ClpP mod: qHTS Assay for Activators of ClpP; ATP-dependent Clp protease proteolytic subunit (Bacillus subtilis (strain 168)), P80244; purified B. subtilis ClpP, FRET peptide cleavage, 20 min; Potency, µM (top dose mostly 57.5 µM), for inactives: at the top dose activity change, negative = active; actives 1.9% (n = 340,000); AID 651965, 2013; active means well fitted falling curve with a large enough effect; inconclusive means small, poorly fitted or top-dose-only effect; inactive means no such curve, though single readings can be large or run the other way; further: potency means the concentration at half of the fitted maximal effect; the source files actives as falling curves though it sought activators and does not explain the sign; nearly all actives have a fitted effect of over 65% in size
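Purified B. subtilis ClpP, 10 microg/mL final in Tris/HCl pH8 with KCl, BSA, glycerol and Tween-20, cleaved an Abz/nitrotyrosine-quenched decapeptide. Fluorescence (ex 320, em 430) was read at 0 and 20 min at room temperature. Delta was normalized to 5.8 microM ADEP and DMSO/no-enzyme controls.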
GLP-1R inv ag: acts as inverse agonist at human GLP-1 receptor; P43220; HEK293 GLP-1R CRE-luciferase, luminescence, 24 h; GLP-1R form is constitutively active; Potency, µM (series often up to 38.3 µM), without a hit: at the highest dose activity change, negative = inhibition, most hits filed as inhibitors; actives 1.6% (n = 410,000); AID 624417; further: potency means the concentration at half of the fitted maximal effect; on the % scale 0 is the no-effect control and ±100 the full control effect; nearly all actives have a fitted effect of over 55% in size
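Assay principle: reduced luminescence from a cAMP-responsive reporter in HEK293 cells co-expressing a constitutively active GLP-1R. Conditions: 24 hr compound incubation, 37 deg C, 5% CO2.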
An asterisk follows results filed as active; ? = inconclusive; nt = not tested or not shown; ! = not confirmed by another sample; [ ] = dose if it differs, or a comment. Unless noted, the call rests on the fitted dose curve; in most records, active means well fitted curve in the direction sought with a large enough effect; inconclusive means small, poorly fitted or top-dose-only effect, or another doubt; inactive means no such curve, though single readings can be large; an effect the other way counts as inactive or inconclusive.

SMILES	D3 ag	D3 antag	GLP-1R agonist	HEK293 tox	ClpP mod	GLP-1R inv ag
Cc1cccc2c1NC(=O)C2=O	-21	-13	5%	-6%	-1%	6%
O=C(Nc1ccccc1)c1nc2ccccc2s1	8	1	5%	2%	nt	?
Cc1cc(C)n(C(=O)c2cccc([N+](=O)[O-])c2C)n1	-7	-24	-2%	0%	2%	18%
Cc1ccc(N2C(=O)N3[C@H](c4ccc(F)cc4)[C@@H]4C(=O)N(C5CCCCC5)C(=O)[C@@H]4[C@]3(C)C2=O)cc1	-11	?	-3%	-31%	4%	10µM*
CC(C(O)c1ccc(O)cc1)N1CCC(Cc2ccccc2)CC1 (stereo not drawn)	-91	-88*!	0%	-9%	-2%	?
CCN1C(=O)C(CC(=O)Nc2ccc(Br)cc2)N(CCCc2ccccc2)C1=S (stereo not drawn)	-3	20	-10%	?	-2%	2µM*
CCOC(=O)CCCCCC(=O)Nc1ccc2c(c1)C(=O)N([C@H](C)CO)C[C@@H](C)[C@H](CN(C)S(=O)(=O)c1cn(C)cn1)O2	47*	23	1%	-16%	-2%	12%
COC(=O)c1sccc1-c1ccc(/C=N/OC(=O)c2ccccc2)o1	6	20	-17%	2%	32µM*	-3%
Cc1ccc(C)c(Oc2cc(F)nc(N)n2)c1	-11	-5	10%	12%	18µM*	0%
CS(=O)(=O)N(Cc1ccc(C(=O)Nc2ccccc2Sc2ccccc2)cc1)c1ccccc1	1	15	-2%	-9%	36%	?
COc1cc(CNc2ccc3[nH]c(=O)[nH]c3c2)cc(Cl)c1OCc1ccccc1F	10	nt	nt	-6%	-1%	3%
Cc1ccc(S(=O)(=O)/N=C2\C=C(Nc3ccc(O)cc3)C(=O)c3ccccc32)cc1	-13	-94*	-21%	2.8µM*	1%	4.5µM*
Cn1c(=O)[nH]c(=O)c2c1nc(Br)n2CCC(=O)c1ccccc1	1	13	0%	26%	28µM*	19%
Cc1ccc(S(=O)(=O)N2CCN(c3nc(-c4ccnnc4)nc4ccccc34)CC2)cc1	nt	nt	nt	nt	-6%	nt
COc1cc2nc(Nc3ccc(C)c(C)c3)nc(N)c2cc1OC	1	1	14%	?	?	10µM*
CCOc1ccc(-c2cc(NC(=O)c3ccccc3)c(C(=O)OC)s2)cc1	3	nt	nt	-3%	35µM*	8%
NC(=O)c1ccccc1NS(=O)(=O)Cc1ccc(Cl)cc1	3	14	-4%	-9%	22µM*	?
Cc1cccc(C(=O)NCC(=O)NC2CCN(Cc3ccccc3)CC2)c1	-7	0	-3%	-3%	0%	-2%
CCCOc1ccc(NC(=O)CC2C(=O)N(c3ccc(C)cc3)C(=O)N2C(C)C)cc1 (stereo not drawn)	-3	nt	nt	3%	1%	-6%
CNC(=O)NC(=O)C(C)OC(=O)c1c2c(nc3ccccc13)/C(=C/c1cccs1)CC2 (stereo not drawn)	37*	2	-4%	281%	-5%	1%
CCOc1ccccc1C(=O)N(Cc1cccs1)c1ccc(Cl)cc1	-10	nt	nt	-4%	1%	13µM*
COc1ccc(C2=Nn3c(nnc3-c3ccc(OC)cc3)SC2)cc1	-6	?	?	?	-1%	-6%
C=C1C(=O)O[C@H]2[C@H]1CC/C(C)=C\CC[C@@]1(C)O[C@@H]21	-10	nt	nt	nt	nt	nt
Cc1ccc2cc(C#N)c(SCC(=O)NNC(=O)Cc3ccccc3)nc2c1	2	8	14%	8%	28µM*	8%
CCCN1CNc2c(c(=O)[nH]c(=S)n2CCC)C1	nt	nt	nt	nt	-7%	nt
SMILES	D3 ag	D3 antag	GLP-1R agonist	HEK293 tox	ClpP mod	GLP-1R inv ag
CC1=CC(C)(C)NC(=S)N1C(C)c1ccccc1 (stereo not drawn)	-1	-20	7%	10µM*	1%	?
CC(=O)c1ccc(N2CCN(c3ncccn3)CC2)c([N+](=O)[O-])c1	3	6	13%	0%	nt	19%
C=CCNCCOCCOc1ccc(C)cc1Br	-8	?	5%	6%	1%	?
CCOC(=O)Cc1cnc(NC(=O)Cn2nnc(-c3ccc(OCC)cc3)n2)s1	5	-6	-2%	-5%	22µM*	?
CCCCNc1c(-c2ccc(F)cc2)nc2nc(C)cc(C)n12	0	-7	9%	-4%	-5%	?
Cc1ccc(NC(=O)CN2C(=O)c3ccccc3Sc3ncccc32)c(C)c1	6	nt	1%	2%	0%	-24%
O=C(NCCCN1CCN(c2ccccc2F)CC1)C1CCCN(S(=O)(=O)c2cnc[nH]2)C1 (stereo not drawn)	6	-71*	-2%	-16%	1%	-5%
Cn1c2c(c3ccccc31)CCN(CCCCN1CCN(c3ccccc3)CC1)C2=O	54*	4	4%	-20%	-7%	?
O=C(NCc1ccco1)c1cc(S(=O)(=O)N2CCCC2)ccc1Cl	-5	5	-4%	-4%	-3%	-29%
Cc1cccc(NC(=S)NC(=O)c2cccs2)n1	-12	?	?	?	26%	10µM*
O=C(NCc1ccc(Cl)cc1Cl)C1CCN(S(=O)(=O)c2ccc3c(c2)OCCCO3)CC1	-22	-25	3%	14%	2%	7.9µM*
CC(=O)/C(=N\Nc1ccccc1)Sc1nnc(-c2ccccc2)n1-c1ccccc1	-6	-97*	-3%	13%	1%	-8%
COc1ccc(C(O)(C(C)C)C(CN2CCOCC2)c2ccccc2)cc1 (stereo not drawn)	-2	-14	-3%	19%	1%	?
Cc1ccc2c(Cl)c(C)c(N3CCCCC3)nc2n1	-3	5	18%	?	-4%	7.1µM*
C=CCN=c1scc(-c2ccc3c(c2)NC(=O)CO3)n1/N=C(\C)c1ccccn1	-16	-53*	6%	?	nt	-30%
O=C(c1cccc2ccccc12)N1CCC(N2CCN(c3ccccc3)CC2)CC1	75*	-58*	-4%	?	-1%	?
c1ccc2c(c1)[nH]c1c(N3CCN(C4CCCCC4)CC3)ncnc12	-1	4	2%	-28%	32µM*	?
COc1ccccc1NC(=S)N(CCN1CCCCCC1)Cc1cccs1	-22	-58*	8%	-27%	nt	?
CCN(CC)c1ccc(C2C(C(=O)Nc3ccccn3)=C(C)NC3=C2C(=O)CC(C)(C)C3)cc1 (stereo not drawn)	-3	11	-1%	-2%	-1%	?
